Laboratory results reported in PubChem BioAssay AID1159580 (chemical genetic matrix, 2015).
“And” between values parts separate entries of the source, which are not always exact repeats. Equal values may be shown once. About 2,000 (36%) of roughly 5,500 compounds were called active. Inconclusive results (about 18%) are left out. Rule as the data show it: active = normalized growth mostly below about 0.91 (no sharp cut-off); inconclusive = no clear call, values can overlap the other calls; inactive = mostly above about 0.92. The list shows a part of the results. Some compounds were tested as several samples or in several runs, with calls that do not always agree.

Assay: chemical genetic growth profiling, strain panel (AID 1159580);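 also: tested at 20 µM; growth read once vehicle control cultures reached saturation at 30 °C; 1 = growth at the plate median or of vehicle wells; lower values mean less growth of the strain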
Details: S. cerevisiae deletion strains, growth OD

## CN1CCN(CCCN2c3ccccc3Sc3ccc(C(F)(F)F)cc32)CC1
Locus YAL013W, strain DEP1, stronger effect = lower value
  normalized growth: 0.065 (active) and 0.82 (active)
Locus YAL021C, strain ccr4, stronger effect = lower value
  normalized growth: 0.0696 (active)
Locus YAL026C, strain drs2, stronger effect = lower value
  normalized growth: 0.0611 (active)
Locus YAL030W, strain snc1, stronger effect = lower value
  normalized growth: 0.0651 (active)
Locus YAL040C, strain CLN3, stronger effect = lower value
  normalized growth: 0.989 (inactive)
Locus YBL061C, strain skt5, stronger effect = lower value
  normalized growth: 0.0653 (active)
Locus YBR009C, strain hhf1, stronger effect = lower value
  normalized growth: 0.0647 (active)
Locus YBR021W, strain FUR4, stronger effect = lower value
  normalized growth: 0.102 (active)
Locus YBR023C, strain chs3, stronger effect = lower value
  normalized growth: 0.0673 (active)
Locus YBR171W, strain sec66, stronger effect = lower value
  normalized growth: 0.0984 (active)
Locus YBR229C, strain ROT2, stronger effect = lower value
  normalized growth: 0.0712 (active)
Locus YBR231C, strain swc5, stronger effect = lower value
  normalized growth: 0.0679 (active)
Locus YBR279W, strain paf1, stronger effect = lower value
  normalized growth: 0.0731 (active)
Locus YCL011C, strain gbp2, stronger effect = lower value
  normalized growth: 0.0652 (active)
Locus YCL016C, strain dcc1, stronger effect = lower value
  normalized growth: 0.0786 (active)
Locus YCL029C, strain bik1, stronger effect = lower value
  normalized growth: 0.0752 (active)
Locus YCL061C, strain MRC1 (second series), stronger effect = lower value
  normalized growth: 0.969 (inactive)
Locus YCL061C, strain MRC1, stronger effect = lower value
  normalized growth: 0.0741 (active)
Locus YCL069W, strain vba3, stronger effect = lower value
  normalized growth: 0.0697 (active)
Locus YCR088W, strain abp1, stronger effect = lower value
  normalized growth: 0.0705 (active)
Locus YDL005C, strain med2, stronger effect = lower value
  normalized growth: 0.412 (active)
Locus YDL035C, strain GPR1, stronger effect = lower value
  normalized growth: 0.061 (active)
Locus YDL040C, strain nat1, stronger effect = lower value
  normalized growth: 0.0906 (active)
Locus YDL074C, strain BRE1, stronger effect = lower value
  normalized growth: 0.0975 (active)
Locus YDL101C, strain DUN1, stronger effect = lower value
  normalized growth: 0.0711 (active)
Locus YDL134C, strain PPH21, stronger effect = lower value
  normalized growth: 0.0567 (active)
Locus YDL185W, strain tfp1, stronger effect = lower value
  normalized growth: 0.936 (inactive)
Locus YDL192W, strain arf1, stronger effect = lower value
  normalized growth: 0.0649 (active)
Locus YDR001C, strain nth1, stronger effect = lower value
  normalized growth: 0.0725 (active)
Locus YDR069C, strain doa4, stronger effect = lower value
  normalized growth: 0.0695 (active)
Locus YDR101C, strain arx1, stronger effect = lower value
  normalized growth: 0.0878 (active)
Locus YDR137W, strain rgp1, stronger effect = lower value
  normalized growth: 0.261 (active)
Locus YDR150W, strain NUM1, stronger effect = lower value
  normalized growth: 0.0679 (active)
Locus YDR159W, strain sac3, stronger effect = lower value
  normalized growth: 0.0958 (active)
Locus YDR162C, strain NBP2, stronger effect = lower value
  normalized growth: 0.0537 (active)
Locus YDR195W, strain ref2
  normalized growth: 0.141 (active)
Locus YDR297W, strain sur2, stronger effect = lower value
  normalized growth: 0.0695 (active)
Locus YDR318W, strain mcm21, stronger effect = lower value
  normalized growth: 0.0756 (active)
Locus YDR334W, strain swr1, stronger effect = lower value
  normalized growth: 0.0668 (active)
Locus YDR335W, strain msn5, stronger effect = lower value
  normalized growth: 0.0678 (active)
Locus YDR363W, strain ESC2, stronger effect = lower value
  normalized growth: 0.87 (active)
Locus YDR388W, stronger effect = lower value
  normalized growth: 0.0596 (active)
Locus YDR392W, strain spt3, stronger effect = lower value
  normalized growth: 0.0857 (active)
Locus YDR502C, strain sam2, stronger effect = lower value
  normalized growth: 0.0724 (active)
Locus YEL003W, strain gim4, stronger effect = lower value
  normalized growth: 0.0619 (active)
Locus YEL037C, strain rad23, stronger effect = lower value
  normalized growth: 0.0674 (active)
Locus YEL061C, strain CIN8 (second series), stronger effect = lower value
  normalized growth: 0.0766 (active)
Locus YEL061C, strain CIN8, stronger effect = lower value
  normalized growth: 0.0589 (active)
Locus YER002W, strain NOP16, stronger effect = lower value
  normalized growth: 1.07 (inactive)
Locus YER015W, strain faa2, stronger effect = lower value
  normalized growth: 0.0802 (active)
Locus YER016W, strain bim1, stronger effect = lower value
  normalized growth: 0.0723 (active)
Locus YER110C, stronger effect = lower value
  normalized growth: 0.293 (active)
Locus YER111C, strain swi4, stronger effect = lower value
  normalized growth: 0.36 (active)
Locus YER155C, strain BEM2 (second series), stronger effect = lower value
  normalized growth: 1.01 (inactive)
Locus YER155C, strain BEM2, stronger effect = lower value
  normalized growth: 0.12 (active)
Locus YER167W, strain BCK2, stronger effect = lower value
  normalized growth: 0.0606 (active)
Locus YFR010W, strain ubp6, stronger effect = lower value
  normalized growth: 0.0817 (active)
Locus YGL078C, strain dbp3, stronger effect = lower value
  normalized growth: 0.978 (inactive)
Locus YGL086W, strain mad1, stronger effect = lower value
  normalized growth: 0.0657 (active)
Locus YGL167C, strain pmr1, stronger effect = lower value
  normalized growth: 0.0948 (active)
Locus YGL173C, strain kem1, stronger effect = lower value
  normalized growth: 0.216 (active)
Locus YGL227W, strain vid30, stronger effect = lower value
  normalized growth: 0.0831 (active)
Locus YGL240W, strain doc1, stronger effect = lower value
  normalized growth: 0.554 (active)
Locus YGL248W, strain PDE1, stronger effect = lower value
  normalized growth: 0.0581 (active)
Locus YGL253W, strain hxk2, stronger effect = lower value
  normalized growth: 0.0605 (active)
Locus YGR078C, strain PAC10, stronger effect = lower value
  normalized growth: 0.0702 (active) and 0.956 (inactive)
Locus YGR135W, strain pre9, stronger effect = lower value
  normalized growth: 0.0937 (active)
Locus YGR229C, strain SMI1, stronger effect = lower value
  normalized growth: 0.0673 (active) and 0.0769 (active)
Locus YGR252W, strain gcn5, stronger effect = lower value
  normalized growth: 0.138 (active)
Locus YHR013C, strain ard1, stronger effect = lower value
  normalized growth: 0.169 (active)
Locus YHR027C, strain rpn1, stronger effect = lower value
  normalized growth: 0.0682 (active)
Locus YHR030C, strain SLT2, stronger effect = lower value
  normalized growth: 0.0545 (active) and 0.948 (inactive)
Locus YHR079C, strain IRE1 (second series), stronger effect = lower value
  normalized growth: 0.0763 (active)
Locus YHR079C, strain IRE1, stronger effect = lower value
  normalized growth: 0.961 (inactive)
Locus YHR094C, strain hxt1, stronger effect = lower value
  normalized growth: 0.0748 (active)
Locus YHR129C, strain ARP1, stronger effect = lower value
  normalized growth: 0.0646 (active)
Locus YHR142W, strain chs7, stronger effect = lower value
  normalized growth: 0.0848 (active)
Locus YHR200W, strain rpn10, stronger effect = lower value
  normalized growth: 0.0811 (active)
Locus YIL066C, strain RNR3, stronger effect = lower value
  normalized growth: 0.0614 (active)
Locus YIL073C, strain SPO22, stronger effect = lower value
  normalized growth: 0.113 (active)
Locus YIL125W, strain kgd1, stronger effect = lower value
  normalized growth: 0.982 (inactive)
Locus YIR030C, strain dcg1, stronger effect = lower value
  normalized growth: 0.0766 (active)
Locus YJL092W, strain hpr5, stronger effect = lower value
  normalized growth: 0.0707 (active)
Locus YJL095W, strain BCK1 (second series), stronger effect = lower value
  normalized growth: 0.0585 (active)
Locus YJL095W, strain BCK1, stronger effect = lower value
  normalized growth: 0.0646 (active) and 0.977 (inactive)
Locus YJL115W, strain asf1, stronger effect = lower value
  normalized growth: 0.0851 (active)
Locus YJL129C, strain trk1, stronger effect = lower value
  normalized growth: 0.0827 (active)
Locus YJL134W, strain LCB3, stronger effect = lower value
  normalized growth: 0.108 (active)
Locus YJL154C, strain vps35, stronger effect = lower value
  normalized growth: 0.0623 (active)
Locus YJL164C, strain tpk1, stronger effect = lower value
  normalized growth: 0.0715 (active)
Locus YJL166W, strain qcr8, stronger effect = lower value
  normalized growth: 0.0701 (active)
Locus YJL168C, strain set2, stronger effect = lower value
  normalized growth: 0.0656 (active)
Locus YJL187C, strain SWE1 (second series), stronger effect = lower value
  normalized growth: 0.0593 (active)
Locus YJL187C, strain SWE1, stronger effect = lower value
  normalized growth: 0.0715 (active)
Locus YJR043C, strain POL32, stronger effect = lower value
  normalized growth: 0.0718 (active)
Locus YJR066W, strain TOR1, stronger effect = lower value
  normalized growth: 0.915 (inactive)
